From PubChem BioAssay (EPA / NIEHS)
Records with an inconclusive call do not appear. The source made the active and inactive calls. Rule for the calls: active = hit-call score of the fitted dose curve at least 0.9, where 1 is the maximum; inconclusive = response in the unintended direction; inactive = score below 0.9.

target: human AKT serine/threonine Kinase 2 (AKT2), AKT2 (gene 208) (UniProt P31751); assay: NVS_ENZ_hAKT2: NovaScreen (NVS) Enzymatic Assay for human AKT serine/threonine Kinase 2 (AKT2) (AID 2283141)
Outline: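 Cell-free fluorescence/electrophoretic mobility shift readout of recombinant human AKT2 activity, 1 h after chemical dosing. Duplicate primary screen at 25 uM, then singleton concentration-response up to 50 uM; loss of signal versus DMSO baseline.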

Chain of human AKT serine/threonine Kinase 2 (AKT2), AKT2 (gene 208) (P31751 whole entry, looked up): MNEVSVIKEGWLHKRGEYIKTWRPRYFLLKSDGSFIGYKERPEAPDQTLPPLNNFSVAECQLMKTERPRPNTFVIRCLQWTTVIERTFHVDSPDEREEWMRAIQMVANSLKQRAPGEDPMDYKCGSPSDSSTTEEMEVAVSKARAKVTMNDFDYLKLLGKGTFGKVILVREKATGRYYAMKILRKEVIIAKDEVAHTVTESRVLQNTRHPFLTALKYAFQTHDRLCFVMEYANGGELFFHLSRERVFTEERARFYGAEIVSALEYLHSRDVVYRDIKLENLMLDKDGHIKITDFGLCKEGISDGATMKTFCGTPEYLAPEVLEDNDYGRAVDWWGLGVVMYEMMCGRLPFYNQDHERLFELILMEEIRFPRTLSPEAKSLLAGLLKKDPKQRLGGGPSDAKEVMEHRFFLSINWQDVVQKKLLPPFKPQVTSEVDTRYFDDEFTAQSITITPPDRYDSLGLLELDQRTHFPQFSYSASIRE

SMILES	outcome
Cc1ccc(N)c(N)c1	inactive
C[N+](C)(C)CC1CO1 (configuration not stated)	inactive
O=C1CCCO1	inactive
CN(C)C(=O)Nc1ccc(Cl)cc1	inactive
CCCCCCCCn1sccc1=O	inactive
c1ccc(NNc2ccccc2)cc1	inactive
CCNS(=O)(=O)C(F)(F)C(F)(F)C(F)(F)C(F)(F)C(F)(F)C(F)(F)C(F)(F)C(F)(F)F	inactive
Cc1ccc(N=C=O)cc1N=C=O	inactive
CCC[CH2][Sn]([Cl])([CH2]CCC)[CH2]CCC	inactive
O=P(OCCCl)(OCCCl)OCCCl	inactive
O=C(O)C1C2CCC(O2)C1C(=O)O (configuration not stated)	inactive

target: human Aurora Kinase A - serine/threonine-protein Kinase 6 (AurA), AURKA (gene 6790) (UniProt O14965); assay: NVS_ENZ_hAurA: NovaScreen (NVS) Enzymatic Assay for human Aurora Kinase A - serine/threonine-protein Kinase 6 (AurA) (AID 2283142)
Outline: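 Recombinant human AurA activity read by fluorescence after mobility-shift separation of product from substrate; 1 hour incubation. Chemicals first run in duplicate at 25 uM, then concentration series to 50 uM if over threshold; fitted relative to DMSO.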

Chain of human Aurora Kinase A - serine/threonine-protein Kinase 6 (AurA), AURKA (gene 6790) (O14965 whole entry, looked up): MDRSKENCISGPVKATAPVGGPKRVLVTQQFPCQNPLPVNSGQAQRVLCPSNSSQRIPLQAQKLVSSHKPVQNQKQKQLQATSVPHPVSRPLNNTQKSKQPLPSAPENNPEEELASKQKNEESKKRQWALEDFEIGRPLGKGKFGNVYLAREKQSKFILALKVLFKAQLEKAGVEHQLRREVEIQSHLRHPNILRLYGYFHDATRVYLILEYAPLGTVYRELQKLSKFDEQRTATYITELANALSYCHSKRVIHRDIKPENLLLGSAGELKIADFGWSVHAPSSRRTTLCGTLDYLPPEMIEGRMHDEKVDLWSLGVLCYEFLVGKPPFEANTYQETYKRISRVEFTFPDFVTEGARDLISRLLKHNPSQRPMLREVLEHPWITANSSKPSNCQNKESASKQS

SMILES	AC50	outcome
C[C@]12C=CC3=C4CCC(=O)C=C4CC[C@H]3[C@@H]1CC[C@@H]2O	35.3 µM (active)	
CCN(CC)N=O		inactive
COc1cc(C=O)cc2c1[C@H](COC(N)=O)[C@]1(OC(C)=O)ON2C[C@H]2[C@@H]1N2C(C)=O		inactive
ClCCOCCCl		inactive
Nc1ccc([N+](=O)[O-])cc1		inactive
CC(C)(C)C(O)(CCc1ccc(Cl)cc1)Cn1cncn1 (configuration not stated)		inactive
